Compounds without any hit were thinned out: in the full panel of roughly 79,000, 15% have a hit. Unmarked numbers belong to inactive results. Activity calls are given as the source filed them. No stated cut-off is given here; in the data, active means growth inhibition above about 70%; inactive means the rest.
Assay: NCI Yeast Anticancer Drug Screen. Data for the rad52 strain (AID 147);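 further: 0% = growth of vehicle-treated control cultures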
Conditions: S. cerevisiae rad52 mutant growth inhibition, stronger effect = higher value
Method: Growth inhibition of yeast strains with defined genetic alterations is measured as a screen for potential anti-cancer activity. Selected strains with alterations in DNA damage repair or cell cycle control were exposed to compounds and growth inhibition was measured relative to vehicle treated controls. The strain used in this assay is rad52

| Structure (SMILES) | growth inhibition (at 1.2 µM) [%] | growth inhibition (at 3.7 µM) [%] | growth inhibition (at 11.0 µM) | growth inhibition (at 33.0 µM) | growth inhibition (at 100.0 µM) |
| --- | --- | --- | --- | --- | --- |
| COc1cc(CSc2ccc(O)cc2)cc(O)c1O | 2 | 3 | 5% | 7% | 8% |
| COC1=C(OC)C(=O)C(Sc2ccc3ccccc3c2)=CC1=O | -19 | -19 | 56% | 93% (active) | 92% (active) |
| O=C1C=C(Cl)C(=O)C(c2ccc(Cl)cc2)=C1 | -33 | -7 | 11% | 98% (active) | 96% (active) |
| CC(=O)Nc1ccc2c(c1)Cc1cc(N=C3C=CC(=O)O3)ccc1-2 | 11 | 27 | 85% (active) | 99% (active) | 99% (active) |
| O=C(NNc1ccccc1)c1ccc(Cl)c(Cl)c1 | -1 | 2 | 5% | 26% | 58% |
| C[Si](C)(C)/C=C/CCNC(C#N)c1ccccc1 (stereo not given) | -10 | -9 | 48% | 32% | 93% (active) |
| CC(C)OC(=O)c1ccc(CCc2cc(O)c(Br)cc2O)cc1 | 37 | 50 | 56% | 53% | 79% (active) |
| CSc1nc(C)c(CCOC(C)=O)c(N=P(c2ccccc2)(c2ccccc2)c2ccccc2)n1 | 10 | 4 | -3% | -9% | 92% (active) |

Reference: PubChem BioAssay (NCI)
